Measurements from PubChem BioAssay AID1159580 (chemical genetic matrix, 2015).
About 2,000 (36%) of roughly 5,500 compounds were called active. Inconclusive results (about 18%) are left out. Cut-off read from the data, not from the text of the source: active = normalized growth mostly below about 0.91 (no sharp cut-off); inconclusive = no clear call, values can overlap the other calls; inactive = mostly above about 0.92. The list shows a part of the results.

Assay: chemical genetic growth profiling, strain panel (AID 1159580);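 note: tested at 20 µM; growth read once vehicle control cultures reached saturation at 30 °C; 1 = growth at the plate median or of vehicle wells; lower values mean less growth of the strain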
Conditions: S. cerevisiae deletion strains, growth OD
[1] = locus YAL013W, strain DEP1, hits give low values
[2] = locus YGR078C, strain PAC10, hits give low values
[3] = locus YMR263W, strain SAP30, hits give low values
[4] = locus YNL128W, strain TEP1, hits give low values
[5] = locus YNL322C, strain KRE1, hits give low values
[6] = locus YPL055C, strain LGE1, hits give low values
[7] = locus YPL241C, strain CIN2, hits give low values
[8] = locus YAL040C, strain CLN3, hits give low values
[9] = locus YER002W, strain NOP16, hits give low values
[10] = locus YMR307W, strain GAS1, hits give low values
[11] = locus YNL175C, strain NOP13, hits give low values
[12] = locus YNL197C, strain WHI3, hits give low values
[13] = locus YNL224C, strain SQS1, hits give low values
[14] = locus YOR083W, strain WHI5 (second series), hits give low values

Measured: normalized growth

N#CC(C#N)=CNc1cccc(N)n1
inactive: [1] 0.995 | locus YBR229C, strain ROT2, hits give low values 1.01 | locus YCL061C, strain MRC1, hits give low values 1.04 | locus YDL101C, strain DUN1, hits give low values 1.05 | locus YDL134C, strain PPH21, hits give low values 1.01 | locus YDR150W, strain NUM1, hits give low values 1.07 | locus YEL061C, strain CIN8, hits give low values 1 | [2] 1.02 | locus YGR229C, strain SMI1, hits give low values 1.02 | locus YHR030C, strain SLT2, hits give low values 1.05 | locus YHR087W, strain rtc3, hits give low values 0.968 | locus YJR043C, strain POL32, hits give low values 1.03 | locus YJR075W, strain HOC1, hits give low values 1.05 | locus YLR039C, strain RIC1, hits give low values 1.05 | locus YLR058C, strain SHM2 (second series), hits give low values 0.992 | locus YLR085C, strain ARP6, hits give low values 1.03 | locus YLR262C, strain YPT6, hits give low values 1 | locus YML094W, strain GIM5, hits give low values 0.991 | locus YMR219W, strain ESC1, hits give low values 1 | [3] 1.05 | [4] 1 | locus YNL153C, strain GIM3, hits give low values 1.02 | locus YNL298W, strain CLA4 (second series), hits give low values 1.01 | [5] 1.01 | locus YNR030W, strain Alg12, hits give low values 1 | [6] 0.996 | [7] 1 | locus YPR135W, strain CTF4, hits give low values 1.07

CC(N)C1CCC(C(=O)Nc2ccncc2)CC1 (centres undefined)
inactive: [8] 0.989 | locus YCL061C, strain MRC1 (second series), hits give low values 1 | locus YDR363W, strain ESC2, hits give low values 0.985 | [9] 0.987 | [2] 1.02 | [3] 1 | [10] 1.02 | [4] 1.01 | [11] 0.992 | [12] 0.99 | [13] 0.993 | [14] 1.05 | [6] 0.987 | [7] 0.996

CC(C)(C=O)Cc1cc(C(C)(C)C)c(O)c(C(C)(C)C)c1
inactive: [1] 1.02 | [8] 0.968 | [9] 0.98 | [2] 1 | [10] 1.02 | [4] 1.02 | [11] 1.02 | [12] 0.989 | [13] 1 | [5] 0.994 | [14] 1.01 | [6] 1.01
